NOMO-1 viab – STK33 inhibitor candidate reducing NOMO-1 cell viability | NOMO-1 AML viability, CellTiter-Glo luminescence, 72 h | inhibition, % (test concentration not listed) | actives 7.5% (n = 37,000) | AID 2330; in the data active means inhibition above about 80%
ID4 SMM – ID4 (human) binding | P47928 | small molecule microarray, Flag-ID4 binding, fluorescence F/B | calls only | actives 1.2% (n = 31,000); call rule not given here;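 further: a binder raises fluorescence above local background on the spot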
mut p53 react – mutant p53 pathway reactivation; SW480 PUMA-promoter luciferase; activation, % at 9.98 µM; actives 1.5% (n = 28,000); AID 624151; in the data active means activation above about 52%
STK33 kin inh – human STK33 kinase inhibition. AID 2322. actives 0.44% (n = 27,000). ADP-Glo luminescence, MBP substrate. Q9BYT3. inhibition, % at 12.5 µM; in the data active means inhibition above about 20%
Target sequence (Q9BYT3 whole entry, looked up): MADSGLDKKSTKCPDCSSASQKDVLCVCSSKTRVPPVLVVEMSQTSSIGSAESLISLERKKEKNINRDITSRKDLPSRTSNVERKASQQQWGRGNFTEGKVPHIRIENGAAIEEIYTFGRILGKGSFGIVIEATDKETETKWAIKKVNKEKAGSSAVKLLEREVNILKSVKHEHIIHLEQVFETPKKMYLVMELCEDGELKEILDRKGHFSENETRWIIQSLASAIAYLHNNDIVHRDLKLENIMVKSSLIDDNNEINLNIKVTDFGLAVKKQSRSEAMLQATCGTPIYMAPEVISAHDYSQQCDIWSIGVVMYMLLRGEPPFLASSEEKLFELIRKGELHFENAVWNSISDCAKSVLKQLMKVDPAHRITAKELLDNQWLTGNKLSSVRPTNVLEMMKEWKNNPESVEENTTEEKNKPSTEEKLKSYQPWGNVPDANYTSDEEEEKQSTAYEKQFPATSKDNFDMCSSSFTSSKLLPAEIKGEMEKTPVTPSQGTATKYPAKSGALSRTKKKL
Numbers without * were called inactive; i = inactive; / = no result shown; + = active, no number. Only a selection was taken, and hits are over-represented in it overall.

SMILES | NOMO-1 viab | ID4 SMM | mut p53 react | STK33 kin inh
CCn1c(SCC(=O)Nc2cc(C(F)(F)F)ccc2Cl)nnc1-c1cccnc1 | 8 | i | -6 | 1
Nc1nonc1-c1ccccc1 | 15 | / | / | /
C[C@@H]1CN([C@H](C)CO)C(=O)c2cccc(NC(=O)Nc3ccc4c(c3)OCO4)c2O[C@H]1CN(C)Cc1ccc2c(c1)OCO2 | 101* | / | / | /
C[C@@H]1CN([C@H](C)CO)C(=O)c2cc(NC(=O)C3CCCCC3)ccc2O[C@H]1CN(C)CC1CCCCC1 | 26 | / | / | /
COc1ccc(C(=O)Nc2ccc(Oc3ncnc4cc(Cl)ccc34)nc2)cc1 | / | i | 2 | /
CNC[C@@H]1Oc2ncc(-c3ccc(C#N)cc3)cc2C(=O)N([C@H](C)CO)C[C@@H]1C | / | + | 3 | /
C[C@@H]1CN([C@H](C)CO)C(=O)Cc2cc(NC(=O)CCCCCC(=O)Nc3ccccc3N)ccc2O[C@@H]1CN(C)Cc1ccc(-c2ccccc2)cc1 | 141* | / | / | /
C[C@@H]1CN([C@H](C)CO)C(=O)Cc2cc(NC(=O)Cn3cnnn3)ccc2O[C@@H]1CN(C)S(=O)(=O)c1cn(C)cn1 | 5 | / | / | 2
COc1cc(OC)cc(C2C(C#N)=C(N)Oc3n[nH]c(-c4cccnc4)c32)c1 (stereo unspecified) | 1 | i | 6 | -5
COc1cc2c(cc1O)C(C1CC1)N(Cc1cc3c(cc1Br)OCO3)CC2 (stereo unspecified) | / | i | / | 0
COc1ccc([Si](C)(C)[C@@H]2[C@@H](CCO)O[C@]3(C(=O)N(Cc4ccc(N5CCOC5=O)cc4)c4ccccc43)[C@H]2C)cc1 | / | / | / | 20*
CNC[C@H]1Oc2ncc(C3=CCCC3)cc2C(=O)N([C@H](C)CO)C[C@H]1C | / | + | 1 | /
N#CC(C#N)=C(N)/C(C#N)=C/c1cc(O)c(O)c(O)c1 | 32 | i | -9 | 20*
C[C@@H]1CN([C@@H](C)CO)C(=O)c2cc(NS(=O)(=O)c3ccc(Cl)cc3)ccc2O[C@@H]1CN(C)Cc1ccc2c(c1)OCO2 | 30 | / | / | /
Cc1ccc(S(=O)(=O)N2CCC(=O)c3ccccc32)cc1 | 110* | / | / | /
C[C@@H]1CN([C@H](C)CO)C(=O)c2cccc(NC(=O)Nc3ccccc3)c2O[C@H]1CN(C)Cc1ccc(Oc2ccccc2)cc1 | 23 | / | / | /
COc1ccc(CN(C)C[C@@H]2Oc3ccc(NS(=O)(=O)c4cn(C)cn4)cc3CC(=O)N([C@H](C)CO)C[C@H]2C)cc1 | -7 | / | / | -2
c1ccc2c(c1)OCC(c1nnc3sc(-c4ccncc4)nn13)O2 (stereo unspecified) | 43 | i | 4 | 0
Cc1ccc2nc(-c3ccc(NC(=O)CSc4ncn[nH]4)cc3)sc2c1 | 16 | i | -65 | 0
COc1ccc(CN(C)C[C@H]2Oc3ccc(NC(=O)Nc4ccc(C(F)(F)F)cc4)cc3C(=O)N([C@@H](C)CO)C[C@@H]2C)cc1 | 113* | i | -20 | /
C[C@H](CO)N1C[C@H](C)[C@H](CN(C)Cc2ccc(Cl)c(Cl)c2)Oc2c(NS(=O)(=O)c3ccc(Cl)cc3)cccc2C1=O | 109* | / | / | /
C[C@H]1CN([C@@H](C)CO)C(=O)Cc2cc(NC(=O)Nc3ccccc3)ccc2O[C@H]1CN(C)Cc1ccccc1 | 65 | / | / | -9
COc1ccc(CN(C)C[C@H]2Oc3ccc(NS(=O)(=O)c4ccccc4)cc3C(=O)N([C@@H](C)CO)C[C@@H]2C)cc1 | 11 | / | / | 1
COc1cc(NC(=O)CC2NC3CCCCC3NC2=O)cc(OC)c1 (stereo unspecified) | 9 | i | -4 | 5
COC(=O)CCCCCCC(=O)Nc1ccc(C2OC(CSc3ccccn3)CC(c3ccccc3)O2)cc1 (stereo unspecified) | / | i | / | 3
SMILES | NOMO-1 viab | ID4 SMM | mut p53 react | STK33 kin inh
Cc1ccc(-c2noc(CCC(=O)NC(C)(C)C)n2)cc1 | 18 | i | 61* | 5
C[C@H]1CN([C@@H](C)CO)C(=O)Cc2cc(NS(=O)(=O)c3cccs3)ccc2O[C@@H]1CN(C)Cc1ccc(C(=O)Nc2ccccc2N)cc1 | 45 | / | / | /
Cc1ccc(S(=O)(=O)Nc2ccc3c(c2)C(=O)N([C@H](C)CO)C[C@@H](C)[C@H](CN(C)Cc2ccc(Cl)c(Cl)c2)O3)cc1 | 104* | / | / | /
C[C@H](CO)N1C[C@H](C)[C@@H](CN(C)Cc2ccc(C(=O)Nc3ccccc3N)cc2)Oc2c(NC(=O)c3cnccn3)cccc2C1=O | 118* | / | / | /
C[C@@H]1CN([C@@H](C)CO)C(=O)c2cccc(NS(=O)(=O)c3cccs3)c2O[C@@H]1CN(C)S(=O)(=O)c1ccccc1 | 57 | / | / | /
O=C(COc1ccccc1Cl)Nc1ccccc1C(=O)Nc1ccccc1 | 16 | i | -16 | 2
C[C@@H]1CCCCO[C@@H](CN(C)C(=O)Nc2ccccc2)[C@H](C)CN([C@H](C)CO)C(=O)c2cc(NC(=O)Nc3ccccc3)ccc2O1 | / | + | -39 | /
CC1(C)CC[C@]2(C(=O)OC3OC(CO)C(O)C(O)C3O)CC[C@]3(C)C(=CCC4[C@@]5(C)CC[C@H](OC6OC(C(=O)O)C(O)C(O)C6O)C(CO)(CO)C5CC[C@]43C)[C@@H]2C1 (stereo partly specified) | 120* | / | -77 | -3
C[C@@H]1CCCCO[C@@H](CN(C)Cc2ccncc2)[C@H](C)CN([C@@H](C)CO)C(=O)c2cc(NC(=O)Nc3ccccc3)ccc2O1 | / | i | -8 | /
C[C@H](CO)N1C[C@H](C)[C@@H](CN(C)Cc2ccc(-c3ccccc3)cc2)Oc2ccc(NC(=O)Nc3ccc4c(c3)OCO4)cc2C1=O | 120* | / | / | /
CC(C)C[C@](CC(=O)OCc1ccc(O[C@@H]2O[C@H](CO)[C@@H](O)[C@H](O)[C@H]2O)cc1)(O[C@@H]1O[C@H](CO)[C@@H](O)[C@H](O)[C@H]1O)C(=O)OCc1ccc(O[C@@H]2O[C@H](CO)[C@@H](O)[C@H](O)[C@H]2O)cc1 | 95* | i | / | -1
COC(=O)c1ccc(Cl)c(NC(=O)CN(c2ccccc2Br)S(C)(=O)=O)c1 | 95* | i | 23 | 2
O=C(Nc1ccc(Cl)cc1)Nc1ccccc1C(=O)NCc1ccco1 | 12 | i | 80* | 4
CC1(C)C/C(=N\O)c2c(nc(C(F)(F)F)c3[nH]c4ccccc4c23)C1 | / | i | -25 | /
C[C@H]1CN([C@@H](C)CO)C(=O)Cc2cc(NC(=O)Nc3cccc4ccccc34)ccc2O[C@@H]1CN(C)Cc1ccc(Oc2ccccc2)cc1 | 116* | / | / | 9
COc1ccc(S(=O)(=O)Nc2ccc3c(c2)C(=O)N([C@H](C)CO)C[C@@H](C)[C@H](CN(C)Cc2ccc(Cl)c(Cl)c2)O3)cc1 | 50 | / | / | 3
CC(=O)O[C@H]1C(=O)[C@@]2(C)[C@H]([C@H](OC(=O)c3ccccc3)[C@]3(O)C[C@H](OC(=O)[C@H](O)[C@@H](NC(=O)c4ccccc4)c4ccccc4)C(C)=C1C3(C)C)[C@]1(OC(C)=O)CO[C@@H]1C[C@@H]2O | 141* | i | / | 0
COc1cccc(CC(CC(=O)O)C(=O)O)c1 (stereo unspecified) | -10 | i | -16 | 1
CC(C)=C1C[C@@]2(CO)C(=CC1=O)CC[C@@H](O)[C@@H]2C | 5 | i | 2 | -1
C[C@H](CO)N1C[C@H](C)[C@H](CN(C)Cc2ccc(-c3ccccc3)cc2)Oc2c(NC(=O)Nc3ccccc3)cccc2C1=O | 57 | / | / | /
Cc1csc2sc(COC(=O)Nc3ccccc3)c(C)c12 | 120* | / | / | /
CC(=O)Nc1ccc(OCC(O)CNC(C)C)cc1 (stereo unspecified) | 1 | + | -2 | 0
Cc1ccc2ccc(C(Nc3ccccn3)c3c(F)cccc3Cl)c(O)c2n1 (stereo unspecified) | 110* | i | -17 | -1

Screens (PubChem)
